# Assay results as given in PMC7862700, “An all-to-all approach to the identification of sequence-specific readers for epigenetic DNA modifications on cytosine”.
# Columns and labels:
# Assay in all cases: DAPPL (digital affinity profiling via proximity ligation, sequencing); 10 mM Tris-HCl pH 7.5, 50 mM NaCl, 1 mM DTT, 4% glycerol, room temperature, 30 min; GST-TFs on glutathione beads, 16-mer random dsDNA library, 0.1% formaldehyde crosslink after washing; high values mean tight binding
# [1] = biological target: T1, FEV (Homo sapiens, UniProt Q99581 1-238); conditions: protein: recombinant; tags: N-terminal GST; dsDNA, one strand shown
# T1 sequence: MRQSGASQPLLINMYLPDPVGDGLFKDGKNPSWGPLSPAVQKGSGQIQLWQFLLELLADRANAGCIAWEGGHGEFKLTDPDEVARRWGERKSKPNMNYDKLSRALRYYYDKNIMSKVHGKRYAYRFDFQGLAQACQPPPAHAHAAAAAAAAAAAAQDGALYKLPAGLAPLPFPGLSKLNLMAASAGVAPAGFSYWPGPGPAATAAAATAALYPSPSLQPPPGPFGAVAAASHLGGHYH
# Summary of the method: (§1)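 Beads coated with glutathione captured GST-fused human transcription factors that had been expressed in yeast, and the factors were then given DNA barcodes and pooled with a tag-only sample. The pools were incubated with 200 nmole of a random double-stranded 16-mer DNA library in Tris/NaCl/DTT/glycerol buffer for 30 min at room temperature, washed, crosslinked with 0.1% formaldehyde and proximity-ligated with BsaI/T4 ligase at 37 °C for 1 h. PCR amplification and Illumina NextSeq500 sequencing came last. Binding signal is each hexamer's read frequency for a factor divided by its frequency for the tag-only sample.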
# [2] = biological target: ETV5 (Homo sapiens, UniProt P41161 1-510); conditions: protein: recombinant; tags: N-terminal GST; dsDNA, one strand shown
# Summary of the method: as §1
# [3] = biological target: HSF1 (Homo sapiens, UniProt Q00613 1-529); conditions: protein: recombinant; tags: N-terminal GST; chain copies: 3; dsDNA, one strand shown
# Summary of the method: as §1
# [4] = biological target: T2, SPIC (Homo sapiens, UniProt Q8N5J4 1-248); conditions: protein: recombinant; tags: N-terminal GST; dsDNA, one strand shown
# T2 sequence: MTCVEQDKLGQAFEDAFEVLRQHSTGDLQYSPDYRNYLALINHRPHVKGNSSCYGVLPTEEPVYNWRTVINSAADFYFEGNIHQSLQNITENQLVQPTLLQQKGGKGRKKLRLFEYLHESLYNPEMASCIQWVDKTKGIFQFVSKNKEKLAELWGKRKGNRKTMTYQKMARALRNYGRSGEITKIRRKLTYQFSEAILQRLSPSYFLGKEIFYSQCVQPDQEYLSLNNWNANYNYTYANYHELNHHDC
# Summary of the method: as §1
# [5] = biological target: ELF4 (Homo sapiens, UniProt Q99607 1-663); conditions: protein: recombinant; tags: N-terminal GST; dsDNA, one strand shown
# Summary of the method: as §1
# [6] = biological target: T3, ELK4 (Homo sapiens, UniProt P28324-2 1-405); conditions: protein: recombinant; tags: N-terminal GST; dsDNA, one strand shown
# T3 sequence: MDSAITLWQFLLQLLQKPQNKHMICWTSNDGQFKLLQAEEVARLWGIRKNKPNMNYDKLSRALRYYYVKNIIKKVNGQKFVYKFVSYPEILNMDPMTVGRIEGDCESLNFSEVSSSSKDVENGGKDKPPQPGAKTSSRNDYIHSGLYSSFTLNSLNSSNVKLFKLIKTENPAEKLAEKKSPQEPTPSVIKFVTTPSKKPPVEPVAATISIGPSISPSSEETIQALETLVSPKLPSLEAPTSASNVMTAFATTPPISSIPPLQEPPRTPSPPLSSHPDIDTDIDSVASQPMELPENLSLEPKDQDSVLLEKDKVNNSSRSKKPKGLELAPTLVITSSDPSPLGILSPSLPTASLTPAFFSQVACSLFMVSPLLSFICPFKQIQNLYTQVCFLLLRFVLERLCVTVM
# Summary of the method: as §1
# [7] = biological target: T4, ETV2 (Homo sapiens, UniProt O00321 1-342); conditions: protein: recombinant; tags: N-terminal GST; dsDNA, one strand shown
# T4 sequence: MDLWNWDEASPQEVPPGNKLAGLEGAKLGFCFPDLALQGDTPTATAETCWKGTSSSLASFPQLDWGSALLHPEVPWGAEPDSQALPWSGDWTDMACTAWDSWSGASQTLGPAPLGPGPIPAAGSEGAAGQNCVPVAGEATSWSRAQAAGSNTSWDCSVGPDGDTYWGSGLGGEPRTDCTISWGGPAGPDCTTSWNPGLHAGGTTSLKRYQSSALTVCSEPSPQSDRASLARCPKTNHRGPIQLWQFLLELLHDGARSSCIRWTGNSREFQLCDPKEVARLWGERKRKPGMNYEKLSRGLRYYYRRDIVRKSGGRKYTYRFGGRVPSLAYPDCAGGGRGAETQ
# Summary of the method: as §1
# [8] = biological target: T5, ELF3 (Homo sapiens, UniProt P78545 1-371); conditions: protein: recombinant; tags: N-terminal GST; dsDNA, one strand shown
# T5 sequence: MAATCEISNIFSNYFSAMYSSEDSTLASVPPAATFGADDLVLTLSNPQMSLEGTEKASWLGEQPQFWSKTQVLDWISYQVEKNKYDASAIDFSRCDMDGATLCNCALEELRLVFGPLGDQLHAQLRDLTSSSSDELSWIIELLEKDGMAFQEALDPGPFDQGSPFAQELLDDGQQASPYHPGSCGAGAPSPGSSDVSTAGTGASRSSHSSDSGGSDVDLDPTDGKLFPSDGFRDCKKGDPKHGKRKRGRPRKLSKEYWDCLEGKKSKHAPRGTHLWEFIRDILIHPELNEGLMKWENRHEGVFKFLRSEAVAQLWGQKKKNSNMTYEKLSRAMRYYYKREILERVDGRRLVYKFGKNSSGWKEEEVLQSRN
# Summary of the method: as §1
# [9] = biological target: CRX (Homo sapiens, UniProt O43186 1-299); conditions: protein: recombinant; tags: N-terminal GST; dsDNA, one strand shown
# Summary of the method: as §1
# [10] = biological target: ETV1 (Homo sapiens, UniProt P50549 1-477); conditions: protein: recombinant; tags: N-terminal GST; dsDNA, one strand shown
# Summary of the method: as §1
# [11] = biological target: T6, ERF (Homo sapiens, UniProt P50548 1-548); conditions: protein: recombinant; tags: N-terminal GST; dsDNA, one strand shown
# T6 sequence: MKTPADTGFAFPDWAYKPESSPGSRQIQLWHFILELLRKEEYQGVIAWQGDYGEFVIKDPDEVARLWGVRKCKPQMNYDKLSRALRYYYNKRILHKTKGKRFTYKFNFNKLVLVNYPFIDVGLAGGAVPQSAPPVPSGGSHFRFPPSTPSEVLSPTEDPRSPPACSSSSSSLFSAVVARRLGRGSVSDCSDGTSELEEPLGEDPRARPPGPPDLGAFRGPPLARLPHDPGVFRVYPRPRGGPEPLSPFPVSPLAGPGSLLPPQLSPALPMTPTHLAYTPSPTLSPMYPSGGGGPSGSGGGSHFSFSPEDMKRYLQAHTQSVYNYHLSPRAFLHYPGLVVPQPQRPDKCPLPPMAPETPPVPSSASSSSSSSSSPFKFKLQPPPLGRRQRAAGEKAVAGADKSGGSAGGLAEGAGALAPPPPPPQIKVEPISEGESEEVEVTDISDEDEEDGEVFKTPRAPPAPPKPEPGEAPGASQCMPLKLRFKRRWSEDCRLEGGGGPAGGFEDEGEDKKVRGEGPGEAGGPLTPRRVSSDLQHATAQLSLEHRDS
# Summary of the method: as §1
# [12] = biological target: T7, ETV3L (Homo sapiens, UniProt Q6ZN32 1-361); conditions: protein: recombinant; tags: N-terminal GST; dsDNA, one strand shown
# T7 sequence: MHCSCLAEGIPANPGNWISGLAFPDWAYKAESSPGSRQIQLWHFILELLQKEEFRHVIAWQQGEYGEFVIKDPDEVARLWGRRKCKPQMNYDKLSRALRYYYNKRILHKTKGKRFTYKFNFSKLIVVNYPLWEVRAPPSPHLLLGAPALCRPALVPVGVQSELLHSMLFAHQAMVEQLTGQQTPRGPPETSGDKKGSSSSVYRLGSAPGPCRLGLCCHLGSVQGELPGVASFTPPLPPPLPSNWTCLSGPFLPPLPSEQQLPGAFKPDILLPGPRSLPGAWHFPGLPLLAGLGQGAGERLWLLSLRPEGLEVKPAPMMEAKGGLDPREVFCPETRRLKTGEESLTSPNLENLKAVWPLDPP
# Summary of the method: as §1
# [13] = biological target: T8, ETS2 (Homo sapiens, UniProt P15036 1-469); conditions: protein: recombinant; tags: N-terminal GST; dsDNA, one strand shown
# T8 sequence: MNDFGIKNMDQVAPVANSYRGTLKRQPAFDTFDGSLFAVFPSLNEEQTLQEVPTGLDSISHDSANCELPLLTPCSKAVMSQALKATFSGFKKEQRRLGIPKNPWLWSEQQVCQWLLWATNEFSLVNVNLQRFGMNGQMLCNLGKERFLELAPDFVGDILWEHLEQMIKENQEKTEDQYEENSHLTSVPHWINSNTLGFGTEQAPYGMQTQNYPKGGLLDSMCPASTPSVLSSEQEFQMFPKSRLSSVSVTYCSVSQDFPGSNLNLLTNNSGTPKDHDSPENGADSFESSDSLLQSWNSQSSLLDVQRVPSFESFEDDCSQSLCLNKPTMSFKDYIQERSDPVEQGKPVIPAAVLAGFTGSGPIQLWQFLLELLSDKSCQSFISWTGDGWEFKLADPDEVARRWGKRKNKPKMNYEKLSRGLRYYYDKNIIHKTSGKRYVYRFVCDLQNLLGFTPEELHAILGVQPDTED
# Summary of the method: as §1
# [14] = biological target: T9, SPDEF (Homo sapiens, UniProt O95238 1-335); conditions: protein: recombinant; tags: N-terminal GST; dsDNA, one strand shown
# T9 sequence: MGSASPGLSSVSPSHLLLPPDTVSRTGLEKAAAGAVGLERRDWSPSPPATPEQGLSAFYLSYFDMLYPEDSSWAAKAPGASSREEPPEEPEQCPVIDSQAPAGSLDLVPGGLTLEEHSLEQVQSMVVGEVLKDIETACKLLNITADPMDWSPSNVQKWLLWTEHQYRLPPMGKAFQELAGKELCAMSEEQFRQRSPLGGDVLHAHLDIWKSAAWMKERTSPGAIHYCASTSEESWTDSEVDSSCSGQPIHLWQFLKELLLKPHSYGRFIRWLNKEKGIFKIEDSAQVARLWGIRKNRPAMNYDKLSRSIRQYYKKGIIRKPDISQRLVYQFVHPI
# Summary of the method: as §1
# [15] = biological target: T10, ETV7 (Homo sapiens, UniProt Q9Y603 1-341); conditions: protein: recombinant; tags: N-terminal GST; dsDNA, one strand shown
# T10 sequence: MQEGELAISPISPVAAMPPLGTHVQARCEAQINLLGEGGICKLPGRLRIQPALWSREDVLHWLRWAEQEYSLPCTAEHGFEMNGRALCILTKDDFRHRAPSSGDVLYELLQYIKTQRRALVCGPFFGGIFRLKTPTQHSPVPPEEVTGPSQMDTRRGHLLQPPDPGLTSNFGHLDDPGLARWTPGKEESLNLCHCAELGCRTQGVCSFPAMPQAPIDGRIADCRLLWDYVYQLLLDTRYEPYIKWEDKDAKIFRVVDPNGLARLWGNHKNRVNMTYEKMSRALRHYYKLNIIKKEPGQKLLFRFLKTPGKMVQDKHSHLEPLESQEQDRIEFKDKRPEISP
# Summary of the method: as §1
# [16] = biological target: T11, ELF5 (Homo sapiens, UniProt Q9UKW6-2 1-255); conditions: protein: recombinant; tags: N-terminal GST; dsDNA, one strand shown
# T11 sequence: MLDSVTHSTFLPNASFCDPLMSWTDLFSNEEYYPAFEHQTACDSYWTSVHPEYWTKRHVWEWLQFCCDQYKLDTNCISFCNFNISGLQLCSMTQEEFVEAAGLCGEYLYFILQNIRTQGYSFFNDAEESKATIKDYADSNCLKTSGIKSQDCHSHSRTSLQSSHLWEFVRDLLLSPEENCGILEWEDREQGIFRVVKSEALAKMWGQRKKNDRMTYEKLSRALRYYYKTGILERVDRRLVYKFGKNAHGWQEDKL
# Summary of the method: as §1
# [17] = biological target: T12, ETV3 (Homo sapiens, UniProt P41162-2 1-143); conditions: protein: recombinant; tags: N-terminal GST; dsDNA, one strand shown
# T12 sequence: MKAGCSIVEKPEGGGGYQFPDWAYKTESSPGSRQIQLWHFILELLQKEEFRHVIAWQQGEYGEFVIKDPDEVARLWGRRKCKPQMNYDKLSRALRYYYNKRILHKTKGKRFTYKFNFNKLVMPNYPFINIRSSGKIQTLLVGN
# Summary of the method: as §1
# [18] = biological target: ETV6 (Homo sapiens, UniProt P41212 1-452); conditions: protein: recombinant; tags: N-terminal GST; dsDNA, one strand shown
# Summary of the method: as §1
# Sequence of ETV5 (P41161 whole entry): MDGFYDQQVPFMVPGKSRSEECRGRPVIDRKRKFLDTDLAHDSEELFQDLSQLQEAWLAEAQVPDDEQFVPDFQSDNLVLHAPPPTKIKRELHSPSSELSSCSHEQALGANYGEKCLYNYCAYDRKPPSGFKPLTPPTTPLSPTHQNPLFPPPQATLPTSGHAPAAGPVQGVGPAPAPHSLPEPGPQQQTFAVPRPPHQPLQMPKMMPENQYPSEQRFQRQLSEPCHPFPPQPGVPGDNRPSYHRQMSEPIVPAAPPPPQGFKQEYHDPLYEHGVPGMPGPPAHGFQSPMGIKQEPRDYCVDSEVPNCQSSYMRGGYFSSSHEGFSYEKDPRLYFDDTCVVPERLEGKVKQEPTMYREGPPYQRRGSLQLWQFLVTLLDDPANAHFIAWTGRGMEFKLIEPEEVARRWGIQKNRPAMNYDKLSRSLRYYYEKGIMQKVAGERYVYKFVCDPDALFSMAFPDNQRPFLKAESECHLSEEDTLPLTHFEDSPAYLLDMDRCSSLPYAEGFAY
# Sequence of CRX (O43186 whole entry): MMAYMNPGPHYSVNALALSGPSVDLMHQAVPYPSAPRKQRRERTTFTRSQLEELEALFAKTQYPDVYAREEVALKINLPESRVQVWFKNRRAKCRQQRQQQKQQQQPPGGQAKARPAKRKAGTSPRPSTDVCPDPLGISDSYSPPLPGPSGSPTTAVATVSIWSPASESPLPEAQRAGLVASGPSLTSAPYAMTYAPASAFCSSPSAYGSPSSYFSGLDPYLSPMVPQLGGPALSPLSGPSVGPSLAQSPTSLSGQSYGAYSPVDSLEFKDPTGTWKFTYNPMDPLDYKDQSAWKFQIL
# Sequence of ETV6 (P41212 whole entry): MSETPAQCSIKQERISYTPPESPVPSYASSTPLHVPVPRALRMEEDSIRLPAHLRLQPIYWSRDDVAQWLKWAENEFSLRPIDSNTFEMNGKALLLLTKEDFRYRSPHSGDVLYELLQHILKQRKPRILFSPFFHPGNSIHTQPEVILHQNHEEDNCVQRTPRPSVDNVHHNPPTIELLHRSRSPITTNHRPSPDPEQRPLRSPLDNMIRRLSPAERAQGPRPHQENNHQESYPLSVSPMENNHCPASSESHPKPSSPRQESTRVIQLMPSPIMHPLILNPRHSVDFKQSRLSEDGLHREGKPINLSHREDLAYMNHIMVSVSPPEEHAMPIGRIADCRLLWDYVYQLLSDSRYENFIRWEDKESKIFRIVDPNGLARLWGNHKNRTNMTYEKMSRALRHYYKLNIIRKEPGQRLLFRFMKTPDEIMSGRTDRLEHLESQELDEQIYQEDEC
# Sequence of ETV1 (P50549 whole entry): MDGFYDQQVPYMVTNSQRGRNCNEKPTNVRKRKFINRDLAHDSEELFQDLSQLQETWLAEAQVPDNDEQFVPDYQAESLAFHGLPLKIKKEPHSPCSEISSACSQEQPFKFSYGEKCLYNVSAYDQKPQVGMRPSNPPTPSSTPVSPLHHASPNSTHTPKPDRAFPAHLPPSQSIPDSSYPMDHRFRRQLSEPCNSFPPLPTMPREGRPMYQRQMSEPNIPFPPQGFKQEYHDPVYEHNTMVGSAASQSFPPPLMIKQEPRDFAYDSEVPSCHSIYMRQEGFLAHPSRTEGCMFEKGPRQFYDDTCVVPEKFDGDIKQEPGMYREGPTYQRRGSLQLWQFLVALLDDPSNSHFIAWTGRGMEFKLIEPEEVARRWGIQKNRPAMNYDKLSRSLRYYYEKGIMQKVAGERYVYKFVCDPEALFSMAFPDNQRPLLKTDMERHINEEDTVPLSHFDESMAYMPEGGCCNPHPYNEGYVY
# Sequence of ELF4 (Q99607 whole entry): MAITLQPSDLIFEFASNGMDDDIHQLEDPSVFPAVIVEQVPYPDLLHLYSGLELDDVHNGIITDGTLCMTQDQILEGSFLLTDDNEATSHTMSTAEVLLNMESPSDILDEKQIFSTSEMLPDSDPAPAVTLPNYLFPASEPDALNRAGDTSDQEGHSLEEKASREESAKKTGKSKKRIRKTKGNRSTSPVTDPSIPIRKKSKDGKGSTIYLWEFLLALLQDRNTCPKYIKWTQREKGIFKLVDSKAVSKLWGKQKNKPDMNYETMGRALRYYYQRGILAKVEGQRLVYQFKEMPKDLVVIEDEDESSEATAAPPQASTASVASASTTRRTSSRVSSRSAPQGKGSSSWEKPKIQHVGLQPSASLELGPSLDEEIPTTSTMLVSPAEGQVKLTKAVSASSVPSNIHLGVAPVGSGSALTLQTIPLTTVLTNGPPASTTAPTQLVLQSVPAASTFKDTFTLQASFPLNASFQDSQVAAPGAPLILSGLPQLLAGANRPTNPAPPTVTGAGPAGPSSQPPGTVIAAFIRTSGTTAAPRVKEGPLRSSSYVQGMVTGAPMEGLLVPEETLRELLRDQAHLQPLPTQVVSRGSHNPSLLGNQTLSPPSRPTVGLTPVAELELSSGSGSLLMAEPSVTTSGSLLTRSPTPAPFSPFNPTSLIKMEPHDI
# Sequence of HSF1 (Q00613 whole entry): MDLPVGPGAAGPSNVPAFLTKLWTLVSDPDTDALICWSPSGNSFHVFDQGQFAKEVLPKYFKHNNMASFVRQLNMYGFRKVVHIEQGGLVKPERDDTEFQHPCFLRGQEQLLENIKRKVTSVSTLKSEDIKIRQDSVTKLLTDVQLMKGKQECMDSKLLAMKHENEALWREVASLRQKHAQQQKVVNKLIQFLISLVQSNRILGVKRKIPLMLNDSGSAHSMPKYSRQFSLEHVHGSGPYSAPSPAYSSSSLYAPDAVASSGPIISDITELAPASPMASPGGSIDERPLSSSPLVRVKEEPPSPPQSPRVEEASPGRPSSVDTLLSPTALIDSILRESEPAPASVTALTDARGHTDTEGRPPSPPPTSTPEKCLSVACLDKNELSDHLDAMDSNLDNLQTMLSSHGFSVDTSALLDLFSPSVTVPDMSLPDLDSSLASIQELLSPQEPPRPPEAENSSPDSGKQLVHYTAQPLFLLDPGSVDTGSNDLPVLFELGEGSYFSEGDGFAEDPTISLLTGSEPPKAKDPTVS
sequence,measurement,setting,value
AATTTC,binding signal,[1],"1.93 fold enrichment (6-mer frequency, TF over GST control)"
same,binding signal,[2],"1.8 fold enrichment (6-mer frequency, TF over GST control)"
same,binding signal,[3],"1.89 fold enrichment (6-mer frequency, TF over GST control)"
same,binding signal,[4],"1.59 fold enrichment (6-mer frequency, TF over GST control)"
same,binding signal,[5],"1.61 fold enrichment (6-mer frequency, TF over GST control)"
same,binding signal,[6],"1.6 fold enrichment (6-mer frequency, TF over GST control)"
same,binding signal,[7],"1.88 fold enrichment (6-mer frequency, TF over GST control)"
same,binding signal,[8],"1.75 fold enrichment (6-mer frequency, TF over GST control)"
same,binding signal,[9],"1.49 fold enrichment (6-mer frequency, TF over GST control)"
same,binding signal,[10],"1.79 fold enrichment (6-mer frequency, TF over GST control)"
same,binding signal,[11],"1.7 fold enrichment (6-mer frequency, TF over GST control)"
same,binding signal,[12],"1.73 fold enrichment (6-mer frequency, TF over GST control)"
same,binding signal,[13],"1.83 fold enrichment (6-mer frequency, TF over GST control)"
same,binding signal,[14],"1.59 fold enrichment (6-mer frequency, TF over GST control)"
same,binding signal,[15],"1.74 fold enrichment (6-mer frequency, TF over GST control)"
same,binding signal,[16],"2.31 fold enrichment (6-mer frequency, TF over GST control)"
same,binding signal,[17],"1.78 fold enrichment (6-mer frequency, TF over GST control)"
same,binding signal,[18],"1.94 fold enrichment (6-mer frequency, TF over GST control)"
